Values joined by “and” are separate entries in the source; they are usually repeats but may differ in a detail not shown here. Identical values can stand only once. Results filed as inconclusive are left out. Where a structure was tested more than once in an assay, its records may differ in their call. Active and inactive are the calls of the source. Unless noted, calls follow the shape of the dose curve; as a rule, active = well fitted curve in the direction sought with a large enough effect in the repeat runs; inconclusive = weak or mixed curves; inactive = no such curve, though single readings can be large; an effect the other way counts as inactive or inconclusive.

For eight compounds, Potency and outcome results are on record in PubChem BioAssay (Tox21).

In assay [1] the target is Estrogen receptor (Homo sapiens) (UniProt P03372). Put plainly: qHTS assay to identify small molecule antagonists of the estrogen receptor alpha (ER-alpha) signaling pathway using the BG1 cell line in the presence of 0.1 nM 17-beta-estradiol (AID 1259244). Also: nearly all actives have a fitted effect of over 50% in size. The method, boiled down:
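Estradiol at 0.1 nM (final) stimulates the endogenous ER-alpha of VM7Luc4E2 cells carrying an ERE-driven luciferase; compounds are co-incubated 22 h at 37C and luciferase output quantified by luminescence.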
A general note: In qHTS, concentration-response curves come from the screen itself.

Assay [2] in a line: qHTS assay to identify small molecule HDAC inhibitors (AID 1259364).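 Also: wild-type HCT-116 cells with endogenous class I/II HDAC activity; top concentration of the series differs between compounds; nearly all actives have a fitted effect of over 45% in size.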 Put shortly: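 Read-out: luminescence of HDAC-Glo I/II reagent, 30 min RT, reflecting class I/II deacetylase activity in whole HCT-116 cells pre-exposed 2 h to DMSO-dissolved compounds.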
The nature of assay [3]: qHTS assay to identify small molecule HDAC inhibitors - cell viability counter screen (AID 1259365). Also: series mostly up to about 92 µM; nearly all actives have a fitted effect of over 50% in size. Put shortly: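 Wild-type HCT-116 cells, 1,500/well, cultured overnight, then compound-treated 2 h at 37 C. Viability measured as ATP luminescence with CellTiter-Glo after 30 min at room temperature.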
Assay [4] is described as follows: qHTS assay to identify small molecule agonists of the sonic hedgehog signaling (Shh) pathway - cell viability counter screen (AID 1259366). Also: nearly all actives have a fitted effect of over 50% in size. The method, boiled down:
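NIH/3T3-derived Gli1-Luc reporter cells, 2,000 per well, received compound after 4 h and were treated about 23 h at 37C. Viability measured in the same wells by CellTiter-Fluor fluorescence after 1 h.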

Assay [5] is described as follows: qHTS assay to identify small molecule antagonists of the sonic hedgehog signaling (Shh) pathway - cell viability counter screen (AID 1259367). Also: nearly all actives have a fitted effect of over 55% in size. The method, boiled down:
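NIH/3T3-derived Gli1-Luc reporter cells (2,000 per well) rested 4 hr at 37 C, then received DMSO compounds plus conditioned medium. After 23 hr of treatment, CellTiter-Fluor was added for 1 hr at 37C and fluorescence read.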

Assay [6] can be described thus: qHTS assay to identify small molecule agonists of the sonic hedgehog signaling (Shh) pathway (AID 1259368; calls by dose curve;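 also: NIH/3T3-derived 3T3Gli1-Luc cells carrying a stable Gli1-driven firefly luciferase reporter; series mostly up to about 92 µM; nearly all actives have a fitted effect of over 15% in size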). Put shortly: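 A Gli1 transcriptional response element controlled firefly luciferase in 3T3Gli1-Luc cells. Compounds and a positive control were added 4 hr after plating, and cells were incubated a further 24 hr at 37 C before luminescence detection.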
The nature of assay [7]: qHTS assay to identify small molecule antagonists of the sonic hedgehog signaling (Shh) pathway (AID 1259369; calls by dose curve; also: nearly all actives have a fitted effect of over 45% in size; also: potency is read from the fitted curve at half-maximal effect). Put shortly: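 For antagonist detection, the reporter line received test compounds together with conditioned medium, incubated 24hr at 37 C, 5% CO2, then luminescence was recorded following 30min room-temperature luciferase reagent incubation.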
The target in assay [8] is Estrogen receptor beta (Homo sapiens) (UniProt Q92731). Description: qHTS assay to identify small molecule agonists of the estrogen receptor beta (ER-beta) signaling pathway (AID 1259377; active = well fitted activation curve with a large enough effect in the signal ratio in the repeat runs, not every such curve was filed as active; the % refers to the signal ratio; also: potency is read from the fitted curve at half-maximal effect). The method, boiled down: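 ER-beta-UAS-bla HEK293T cells in medium with 2% charcoal-stripped FBS were exposed to compounds for 16 h at 37C. Beta-lactamase reporter activity was read as fluorescence after 2 h with LiveBLAzer B/G FRET substrate at room temperature.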

For assay [9] the target is unchanged. Put plainly: qHTS assay to identify small molecule antagonists of the estrogen receptor beta (ER-beta) signaling pathway (AID 1259378; active = well fitted inhibition curve with a large enough effect in the signal ratio in the repeat runs, not every such curve was filed as active; the % refers to the signal ratio). Put shortly: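 ER-beta-UAS-bla HEK293T (GripTite) cells in 2% charcoal-stripped FBS medium were preincubated 6 hr at 37C, dosed with compound, then stimulated with 1 nM E2 (final) for 16 hr; beta-lactamase reporter read by B/G FRET fluorescence after 2 hr substrate loading.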

The nature of assay [10]: qHTS assay to identify small molecule agonists of the androgen receptor (AR) signaling pathway in the presence of an antagonist - cell viability counter screen (AID 1259379).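 Also: MDA-kb2 human breast cancer cells carrying an MMTV luciferase reporter; series mostly up to about 92 µM; nearly all actives have a fitted effect of over 25% in size.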 The method, boiled down: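 Seed MDA-kb2 at 3,000 cells/well; incubate 5 hr, 37C, 0% CO2. Add nilutamide to 3.0uM final, then pin compounds at 15 concentrations. Incubate 16 hr. Add CellTiter-Fluor at 15 hr, read fluorescence after 1 hr.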

Assay [11] in a line: qHTS assay to identify small molecule agonists of the estrogen receptor beta (ER-beta) signaling pathway - cell viability counter screen (AID 1259380). Also: nearly all actives have a fitted effect of over 30% in size. The method, boiled down:
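CellTiter-Glo read, 30 min RT, same wells as bla assay; cells ER-beta-UAS-bla HEK293T; 16 hr compound, 37C; medium 2% charcoal-stripped FBS.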

Assay [12] is described as follows: qHTS assay to identify small molecule antagonists of the estrogen receptor beta (ER-beta) signaling pathway - cell viability counter screen (AID 1259382). Also: series mostly up to about 92 µM; nearly all actives have a fitted effect of over 55% in size. Put shortly:
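In this multiplexed counter screen, cells were seeded at 2,000 per well in medium with 2% charcoal-stripped FBS and incubated 6 hr before compound and 1nM final E2 were added. Sixteen hours later, ATP-based luminescence reported viability.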

Assay [13] addresses Estrogen receptor (Homo sapiens) (UniProt P03372). Put plainly: qHTS assay to identify small molecule agonists of the estrogen receptor alpha (ER-alpha) signaling pathway in the presence of an antagonist (AID 1259383; calls by dose curve; also: nearly all actives have a fitted effect of over 15% in size; also: potency is read from the fitted curve at half-maximal effect; as to activation: top concentration of the series differs between compounds). Put shortly: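 Stably transfected VM7Luc4E2 reporter cells, kept 5 days in charcoal-stripped serum, received ICI-182,780 at 10.0nM final before compound addition. Following 22hr incubation at 37C and 5% CO2, luciferase signal was read by luminescence.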

Assay [14] in a line: qHTS assay to identify small molecule agonists of the estrogen receptor alpha (ER-alpha) signaling pathway in the presence of an antagonist - cell viability counter screen (AID 1259386).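 Also: series mostly up to about 92 µM; cells exposed to compounds for 22 h at 37 °C before the viability read; nearly all actives have a fitted effect of over 30% in size.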 The method, boiled down:
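Viability counter screen using VM7Luc4E2 (full-length ER-alpha, four ERE-luciferase). The cells were treated with compounds alongside ICI-182,780 10.0nM for 22hr, and live-cell protease fluorescence was quantified with CellTiter-Fluor.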

The target of assay [15] is Progesterone receptor (Homo sapiens) (UniProt P06401). Put plainly: qHTS assay to identify small molecule agonists of the progesterone receptor (PR) signaling pathway (AID 1346784; calls by dose curve; also: nearly all actives have a fitted effect of over 30% in size). The method, boiled down:
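PR-UAS-bla HEK 293T cells (beta-lactamase reporter under UAS) in 2% charcoal-stripped FBS, dosed with 23 nL compound after 6 hr, incubated 16hr at 37C. LiveBLAzer B/G FRET substrate added, fluorescence read after 2 hours.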

Assay [16] shares this target. Put plainly: qHTS assay to identify small molecule antagonists of the progesterone receptor (PR) signaling pathway (AID 1346795; active = well fitted inhibition curve with a large enough effect in the signal ratio in the repeat runs, not every such curve was filed as active; the % refers to the signal ratio; also: potency is read from the fitted curve at half-maximal effect). The method, boiled down:
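PR-UAS-bla HEK293T cells with beta-lactamase reporter under UAS control, in 2% charcoal-stripped FBS, treated with compounds plus 1 nM promegestone (R5020, final) for 16 hr at 37C. Read-out: FRET beta-lactamase substrate fluorescence after 2 hr at room temperature.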

Assay [17] in a line: qHTS assay to identify small molecule antagonists of the progesterone receptor (PR) signaling pathway - cell viability counter screen (AID 1346798). Also: series mostly up to about 92 µM; nearly all actives have a fitted effect of over 50% in size. Put shortly: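 PR-UAS-bla HEK293T cells, 3,000/well in 2% charcoal-stripped FBS medium, dosed with compounds plus R5020 agonist and incubated 16 h at 37C. Viability then measured in the same wells by CellTiter-Glo luminescence after 30 min at RT.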

Assay [18] can be described thus: qHTS assay to identify small molecule agonists or antagonists of the thyroid stimulating hormone receptor (TSHR) signaling pathway - wild type cell line counter screen (AID 1259384; calls by dose curve). The method, boiled down: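 Wild-type HEK293 cells were plated 18 h at 37 C/5% CO2, pin-dosed with compound plus Ro20-1724 medium, held 30 min at room temperature, then given cAMP-d2 and anti-cAMP-cryptate; fluorescence was read after 1 h. Fifteen concentrations, triplicate.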

Assay [19] concerns the target Thyrotropin receptor (Homo sapiens) (UniProt P16473). Description: qHTS assay to identify small molecule antagonists of the thyroid stimulating hormone receptor (TSHR) signaling pathway (AID 1259385; calls by dose curve; also: nearly all actives have a fitted effect of over 20% in size). Put shortly:
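TSHR-HEK293 cells were plated and held 18 h at 37C/5% CO2, then given compound plus Ro20-1724 and stimulated with TSH at 1.5 ng/mL final. After 30 min at room temperature, cAMP was detected with cAMP-d2/anti-cAMP-cryptate (1 h) by fluorescence.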

Assay [20] has as its target Androgen receptor (Homo sapiens) (UniProt P10275). Description: qHTS assay to identify small molecule agonists of the androgen receptor (AR) signaling pathway in the presence of an antagonist (AID 1259381; calls by dose curve; also: nearly all actives have a fitted effect of over 15% in size). Put shortly:
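Test compounds at 15 concentrations were incubated for 16hr with MDA-kb2 reporter cells in presence of 3.0uM nilutamide (final). Signal: ONE-Glo luciferase luminescence.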

Sequence of Thyrotropin receptor (Homo sapiens) (P16473 whole entry, looked up): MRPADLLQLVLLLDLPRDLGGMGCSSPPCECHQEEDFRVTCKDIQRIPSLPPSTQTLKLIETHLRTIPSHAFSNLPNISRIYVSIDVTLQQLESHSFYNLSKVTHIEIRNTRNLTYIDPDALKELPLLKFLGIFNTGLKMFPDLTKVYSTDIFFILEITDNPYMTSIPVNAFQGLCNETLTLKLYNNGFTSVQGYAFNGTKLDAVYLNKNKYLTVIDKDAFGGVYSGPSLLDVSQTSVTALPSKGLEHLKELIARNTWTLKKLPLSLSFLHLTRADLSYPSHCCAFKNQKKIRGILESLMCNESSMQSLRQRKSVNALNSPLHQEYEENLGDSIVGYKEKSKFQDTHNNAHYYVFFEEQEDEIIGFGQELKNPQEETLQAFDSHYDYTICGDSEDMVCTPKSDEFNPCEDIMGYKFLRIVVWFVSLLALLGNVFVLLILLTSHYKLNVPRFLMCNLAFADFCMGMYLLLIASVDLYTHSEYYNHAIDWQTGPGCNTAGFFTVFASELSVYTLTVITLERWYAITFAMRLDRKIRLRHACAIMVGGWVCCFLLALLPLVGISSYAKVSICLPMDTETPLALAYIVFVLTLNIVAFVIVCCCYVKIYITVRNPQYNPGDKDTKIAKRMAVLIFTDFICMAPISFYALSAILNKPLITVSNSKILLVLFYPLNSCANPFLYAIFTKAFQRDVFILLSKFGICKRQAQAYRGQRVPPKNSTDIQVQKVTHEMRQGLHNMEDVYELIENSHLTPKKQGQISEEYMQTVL
Sequence of Estrogen receptor (Homo sapiens) (P03372 whole entry, looked up): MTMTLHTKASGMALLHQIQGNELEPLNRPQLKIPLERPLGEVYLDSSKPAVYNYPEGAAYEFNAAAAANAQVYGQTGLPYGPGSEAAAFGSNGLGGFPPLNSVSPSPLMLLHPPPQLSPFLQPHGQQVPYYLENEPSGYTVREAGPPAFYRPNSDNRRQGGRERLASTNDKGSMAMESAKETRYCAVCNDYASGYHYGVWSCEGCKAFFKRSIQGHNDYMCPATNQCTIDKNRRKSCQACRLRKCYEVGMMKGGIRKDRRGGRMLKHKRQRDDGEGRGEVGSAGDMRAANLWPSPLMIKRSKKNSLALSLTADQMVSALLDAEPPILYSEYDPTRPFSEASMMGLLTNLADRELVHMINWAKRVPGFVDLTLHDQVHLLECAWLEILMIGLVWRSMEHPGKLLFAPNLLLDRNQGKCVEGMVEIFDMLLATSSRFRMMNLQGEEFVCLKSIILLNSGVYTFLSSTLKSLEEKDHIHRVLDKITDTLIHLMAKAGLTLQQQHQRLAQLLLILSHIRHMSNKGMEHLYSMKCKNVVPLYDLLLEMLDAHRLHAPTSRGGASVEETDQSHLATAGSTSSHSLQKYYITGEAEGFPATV
Sequence of Progesterone receptor (Homo sapiens) (P06401 whole entry, looked up): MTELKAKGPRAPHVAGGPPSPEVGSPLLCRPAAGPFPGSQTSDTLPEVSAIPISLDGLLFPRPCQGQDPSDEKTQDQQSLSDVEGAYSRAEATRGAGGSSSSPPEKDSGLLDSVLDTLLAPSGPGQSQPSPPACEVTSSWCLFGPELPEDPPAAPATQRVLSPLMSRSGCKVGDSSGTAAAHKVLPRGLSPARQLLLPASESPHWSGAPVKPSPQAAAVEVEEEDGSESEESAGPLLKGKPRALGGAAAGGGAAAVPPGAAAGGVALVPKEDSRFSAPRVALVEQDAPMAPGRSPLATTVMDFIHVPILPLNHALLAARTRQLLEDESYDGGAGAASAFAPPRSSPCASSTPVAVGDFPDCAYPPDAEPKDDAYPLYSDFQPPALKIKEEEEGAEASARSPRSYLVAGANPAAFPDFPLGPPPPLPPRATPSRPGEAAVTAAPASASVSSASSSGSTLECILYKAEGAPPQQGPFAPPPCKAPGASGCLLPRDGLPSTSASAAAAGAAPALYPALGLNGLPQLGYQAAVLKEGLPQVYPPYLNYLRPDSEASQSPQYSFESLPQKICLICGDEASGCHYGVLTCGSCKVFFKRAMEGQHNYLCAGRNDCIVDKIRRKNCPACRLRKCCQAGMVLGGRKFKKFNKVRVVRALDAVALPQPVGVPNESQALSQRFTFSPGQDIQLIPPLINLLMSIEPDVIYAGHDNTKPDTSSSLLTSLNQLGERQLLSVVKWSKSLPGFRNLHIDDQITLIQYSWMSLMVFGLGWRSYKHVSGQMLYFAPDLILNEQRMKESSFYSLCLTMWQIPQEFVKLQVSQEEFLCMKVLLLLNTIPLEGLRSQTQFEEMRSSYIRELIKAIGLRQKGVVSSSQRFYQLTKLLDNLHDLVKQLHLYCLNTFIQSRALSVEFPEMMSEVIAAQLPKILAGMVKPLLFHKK
Sequence of Androgen receptor (Homo sapiens) (P10275 whole entry, looked up): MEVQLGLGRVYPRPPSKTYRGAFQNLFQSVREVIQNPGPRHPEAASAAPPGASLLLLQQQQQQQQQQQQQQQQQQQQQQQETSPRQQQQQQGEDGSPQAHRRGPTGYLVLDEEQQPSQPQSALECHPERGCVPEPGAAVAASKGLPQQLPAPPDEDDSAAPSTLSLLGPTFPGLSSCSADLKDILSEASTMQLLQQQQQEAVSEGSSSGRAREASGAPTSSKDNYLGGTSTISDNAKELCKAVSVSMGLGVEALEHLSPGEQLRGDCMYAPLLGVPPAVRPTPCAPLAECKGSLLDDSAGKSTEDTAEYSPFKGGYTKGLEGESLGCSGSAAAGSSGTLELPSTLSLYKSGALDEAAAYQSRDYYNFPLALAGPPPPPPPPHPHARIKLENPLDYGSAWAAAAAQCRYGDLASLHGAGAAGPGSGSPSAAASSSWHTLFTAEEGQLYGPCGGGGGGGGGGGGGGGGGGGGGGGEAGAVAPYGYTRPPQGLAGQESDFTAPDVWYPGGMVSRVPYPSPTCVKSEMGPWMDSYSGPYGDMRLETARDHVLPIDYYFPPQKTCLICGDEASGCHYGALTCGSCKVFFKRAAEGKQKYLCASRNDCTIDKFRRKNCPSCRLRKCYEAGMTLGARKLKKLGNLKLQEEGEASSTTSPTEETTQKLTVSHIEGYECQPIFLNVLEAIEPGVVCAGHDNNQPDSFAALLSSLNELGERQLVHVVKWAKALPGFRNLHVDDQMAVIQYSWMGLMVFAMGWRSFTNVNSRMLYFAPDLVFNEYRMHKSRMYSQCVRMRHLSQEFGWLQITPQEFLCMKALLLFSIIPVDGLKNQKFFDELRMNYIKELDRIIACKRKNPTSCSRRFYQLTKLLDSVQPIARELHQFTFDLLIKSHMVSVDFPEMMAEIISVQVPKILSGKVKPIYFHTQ
Sequence of Estrogen receptor beta (Homo sapiens) (Q92731 whole entry, looked up): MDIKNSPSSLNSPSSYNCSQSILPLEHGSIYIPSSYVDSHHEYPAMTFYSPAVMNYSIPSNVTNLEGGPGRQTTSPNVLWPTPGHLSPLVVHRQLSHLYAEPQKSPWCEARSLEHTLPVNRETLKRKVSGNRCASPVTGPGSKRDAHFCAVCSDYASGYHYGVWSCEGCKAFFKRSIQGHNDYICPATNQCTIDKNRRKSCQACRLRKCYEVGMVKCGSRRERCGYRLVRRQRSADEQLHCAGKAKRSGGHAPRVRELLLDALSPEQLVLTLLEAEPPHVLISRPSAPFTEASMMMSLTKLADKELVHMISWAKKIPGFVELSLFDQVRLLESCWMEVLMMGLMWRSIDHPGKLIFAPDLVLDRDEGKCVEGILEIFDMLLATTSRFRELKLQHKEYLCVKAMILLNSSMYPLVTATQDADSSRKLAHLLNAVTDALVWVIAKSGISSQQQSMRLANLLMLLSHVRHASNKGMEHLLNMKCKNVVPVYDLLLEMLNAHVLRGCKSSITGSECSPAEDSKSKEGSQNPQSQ

`O=S(=O)(c1ccc(O)cc1)c1ccc(O)cc1`: the Potency entry in assay [1], in assay [2], in assay [4], in assay [5], in assay [11] and in [12] was “inactive” throughout. For the same compound, the Potency result in assay [16] and in [17] was “inactive” throughout. Further, the call in assay [3], in assay [6], in assay [9], in assay [10], in assay [14] and in assay [15] was inactive. The Potency is 34.4 µM (active) in [7]; 4.35 µM (active) and 4.33 µM (active) in [8]; 54.5 µM (active) in [13].
As for `O=C(O)c1ccccn1`, the Potency result in assay [1], in assay [2], in assay [4], in [5], in [7] and in [8] was “inactive” in each case. Further, the Potency result in assay [11], in assay [12], in assay [13], in assay [16] and in assay [17] was “inactive” in each case. Also, the result in assay [3], in [6], in [9], in [10], in assay [14] and in assay [15] was inactive.
On to `Nc1ccc(Br)cc1`, for which the Potency entry in assay [1], in [2], in [4], in assay [5], in [8] and in [11] was “inactive” each time. Besides, the Potency result in assay [12], in assay [13], in [19] and in assay [17] was “inactive” in each case. The compound was called inactive in assay [3], in assay [6], in assay [10], in [18], in assay [14] and in assay [15]. Moreover, the Potency in assay [7] was 43.2 µM (active) and inactive; in assay [16], 61 µM (active).
For `CCN(CC)c1ccccc1`, the Potency result in assay [1], in assay [2], in assay [4], in [5], in [7] and in assay [8] was “inactive” each time. For the same compound, the Potency result in [11], in assay [12], in [13], in [16] and in [17] was “inactive” in each case. The call in assay [3], in assay [6], in assay [10], in [20], in assay [14] and in assay [15] was inactive.
Turning to `C#CCN(C)[C@H](C)Cc1ccccc1`, the Potency entry in assay [1], in [2], in assay [4], in assay [5], in assay [7] and in assay [8] was “inactive” throughout. For the same compound, the Potency result in assay [11], in [12], in assay [13], in assay [19], in [16] and in [17] was “inactive” throughout. In addition, the result in assay [3], in assay [6], in [10], in assay [18], in assay [14] and in [15] was inactive.
`CCCCOC(=O)c1ccccc1C(=O)OCCCC`: the Potency result in assay [1], in [2], in assay [4], in [5], in assay [7] and in assay [8] was “inactive” in each case. In addition, the Potency entry in assay [11], in [12], in assay [13], in assay [19] and in [17] was “inactive” throughout. Besides, the result in assay [3], in assay [6], in assay [10], in assay [18], in [14] and in assay [15] was inactive.
`O=C(NC(=O)c1c(F)cccc1F)Nc1cc(Cl)c(OC(F)(F)C(F)C(F)(F)F)cc1Cl` (stereo unspecified): the Potency entry in [1], in [2], in [4], in [5], in [7] and in [8] was “inactive” in each case. Also, the Potency result in assay [11], in [12], in [13], in assay [19] and in assay [17] was “inactive” in each case. Besides, the result in assay [3], in assay [6], in assay [10], in assay [20], in assay [18] and in assay [14] was inactive. In assay [15], the compound was classed as inactive.
For the compound `CC(Br)C(=O)O` (stereo unspecified), the Potency entry in [1], in [2], in [4], in assay [5], in assay [7] and in assay [8] was “inactive” throughout. For the same compound, the Potency result in assay [11], in [12], in [13], in assay [19], in assay [16] and in [17] was “inactive” throughout. Also, the call in assay [3], in [6], in assay [9], in [10], in [18] and in assay [14] was inactive. Moreover, the outcome in assay [15] was inactive.
